Experimental data taken from PubChem BioAssay AID1159580 (chemical genetic matrix, 2015).
Among all 5,500 compounds or so, about 2,000 (36%) were called active. Not shown: some 18% with an inconclusive outcome. Rule as the data show it: active = normalized growth mostly below about 0.91 (no sharp cut-off); inconclusive = no clear call, values can overlap the other calls; inactive = mostly above about 0.92. Some of the results follow.

Assay: chemical genetic growth profiling, strain panel (AID 1159580);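 also: tested at 20 µM; growth read once vehicle control cultures reached saturation at 30 °C; 1 = growth at the plate median or of vehicle wells; lower values mean less growth of the strain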
Conditions: S. cerevisiae deletion strains, growth OD

Measured: normalized growth

COc1ccc(C(=O)C2CCNCC2)cc1
inactive: locus YAL013W, strain DEP1, hits give low values 0.991 | locus YBR229C, strain ROT2, hits give low values 0.974 | locus YDL101C, strain DUN1, hits give low values 0.972 | locus YDR150W, strain NUM1, hits give low values 1.03 | locus YEL061C, strain CIN8, hits give low values 1.01 | locus YGR078C, strain PAC10, hits give low values 0.99 | locus YGR229C, strain SMI1, hits give low values 1.01 | locus YHR030C, strain SLT2, hits give low values 1.06 | locus YHR087W, strain rtc3, hits give low values 0.974 | locus YJL187C, strain SWE1, hits give low values 1 | locus YJR043C, strain POL32, hits give low values 1.01 | locus YJR075W, strain HOC1, hits give low values 1.01 | locus YKL190W, strain CNB1, hits give low values 1 | locus YLR039C, strain RIC1, hits give low values 1 | locus YLR058C, strain SHM2 (second series), hits give low values 0.988 | locus YLR085C, strain ARP6, hits give low values 1.09 | locus YLR262C, strain YPT6, hits give low values 0.998 | locus YML094W, strain GIM5, hits give low values 0.969 | locus YMR219W, strain ESC1, hits give low values 0.998 | locus YMR263W, strain SAP30, hits give low values 1.02 | locus YNL128W, strain TEP1, hits give low values 0.983 | locus YNL153C, strain GIM3, hits give low values 1.02 | locus YNL298W, strain CLA4 (second series), hits give low values 0.998 | locus YNL322C, strain KRE1, hits give low values 1 | locus YNR030W, strain Alg12, hits give low values 1.01 | locus YPL055C, strain LGE1, hits give low values 1.01 | locus YPL241C, strain CIN2, hits give low values 1.07 | locus YPR135W, strain CTF4, hits give low values 0.995
